From PubChem
Only some compounds are listed: those with a hit (about 2.9% of all), similar ones and a draw of the others.
proKLK7 act: proKLK7 (human) activation, primary screen | 370,000 compounds, 0.9% hits | AID 652039 | purified proKLK7, EDANS-DABCYL substrate fluorescence; 100% is mature enzyme control, 0% vehicle | activation, % at 7 µM | P49862;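 active means activation above the mean of all tested compounds plus 3 SD, computed per campaign excluding outliers beyond control limits, cut at about 13% in these data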
PLC-gamma1 inh: blocks human PLC-gamma1 enzyme activity | inhibition, % at 12.2 µM | purified PLC-gamma1, fluorogenic substrate, fluorescence | P19174 | 370,000 compounds, 0.84% hits; in the data active means inhibition above about 9.5%
ADAM10 inh: ADAM10 inhibition, QFRET primary screen; inhibition, % at 7 µM; 370,000 compounds, 0.62% hits; O14672; recombinant ADAM10, EDANS/DABCYL FRET peptide cleavage, 3 h; AID 720582;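 active means inhibition above a per-campaign cutoff equal to the mean of compounds falling between control-based bounds plus 3 SD, cut at about 20% in these data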
Target sequence (O14672 214-748 limits assumed): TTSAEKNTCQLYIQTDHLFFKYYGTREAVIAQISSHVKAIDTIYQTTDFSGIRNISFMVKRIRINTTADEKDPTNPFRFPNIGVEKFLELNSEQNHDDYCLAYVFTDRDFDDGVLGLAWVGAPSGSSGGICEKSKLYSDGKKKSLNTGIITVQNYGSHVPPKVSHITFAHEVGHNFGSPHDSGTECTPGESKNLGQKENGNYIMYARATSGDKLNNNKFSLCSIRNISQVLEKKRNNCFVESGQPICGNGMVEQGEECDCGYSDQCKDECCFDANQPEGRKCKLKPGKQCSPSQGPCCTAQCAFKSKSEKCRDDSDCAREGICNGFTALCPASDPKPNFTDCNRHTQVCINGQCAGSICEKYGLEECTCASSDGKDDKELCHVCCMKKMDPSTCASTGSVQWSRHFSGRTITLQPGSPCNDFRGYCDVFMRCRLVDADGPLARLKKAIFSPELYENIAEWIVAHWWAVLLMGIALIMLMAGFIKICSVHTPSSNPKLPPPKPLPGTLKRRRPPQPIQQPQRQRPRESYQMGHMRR
PLC-beta3 inh: PLC-beta3 (human) inhibition, primary screen; Q01970; Purified PLC-beta3, fluorogenic substrate, fluorescence; inhibition, % at 12.2 µM; 370,000 compounds, 0.18% hits; AID 720704; in the data active means inhibition above about 11%
ADAM17 inh: inhibits human ADAM17; recombinant ADAM17, EDANS/DABCYL FRET peptide cleavage; inhibition, % at 6.95 µM; 370,000 compounds, 0.83% hits;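 active means inhibition above the mean of compounds lying between control limits plus 3 SD, set per campaign, cut at about 8.5% in these data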
ADAM10 confirm: human ADAM10 inhibition, confirmation | shares compounds with ADAM10 inh | ADAM10 QFRET peptide cleavage, EDANS fluorescence | inhibition, % at 6.95 µM | 2,100 compounds, 1% hits;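 active means inhibition above about 20% chosen separately for each screening run, limit read from the data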
ADAM17 ctr: ADAM17 inhibition, counter-screen for ADAM10 exosite hits; inhibition, % at 6.95 µM; 2,100 compounds, 0.5% hits; ADAM17 QFRET peptide cleavage, EDANS fluorescence; shares compounds with ADAM10 inh;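 active means mean triplicate inhibition above the solvent-only control wells' mean plus 3 SD, cut at about 12% in these data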
ADAM10 ctr: ADAM10 inhibition, counter-screen for ADAM17 exosite hits. 2,900 compounds, 47% hits. AID 743256. recombinant ADAM10, EDANS/DABCYL FRET peptide cleavage, 3 h. shares compounds with ADAM17 inh. inhibition, % at 6.95 µM;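 active means mean inhibition over the triplicate runs exceeds the activity threshold set in the earlier primary screen, cut at about 20% in these data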
ADAM17 confirm: human ADAM17 inhibition, confirmation | inhibition, % at 6.95 µM | 2,900 compounds, 65% hits | shares compounds with ADAM17 inh | recombinant ADAM17, EDANS/DABCYL QFRET peptide cleavage;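 active means mean inhibition across replicates above the hit cutoff set in the primary screen, cut at about 8.5% in these data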
A number is an active result; . = inactive; / = no result shown.

SMILES	proKLK7 act	PLC-gamma1 inh	ADAM10 inh	PLC-beta3 inh	ADAM17 inh	ADAM10 confirm	ADAM17 ctr	ADAM10 ctr	ADAM17 confirm
COc1ccccc1NC(=O)c1ccc(S(=O)(=O)N2CCCC2)cc1	.	.	.	.	.	/	/	/	/
C[C@H](O)[C@@H]1C(=O)N2CCc3c([nH]c4ccccc34)[C@@H]2C[C@@H]1N(C)C(=O)Nc1cccc2ccccc12	.	.	.	.	.	/	/	/	/
CC(C)(C)NS(=O)(=O)c1ccc(NC(=O)C(Sc2ccccc2)c2ccccc2)cc1 (stereo not given)	.	.	41	.	19	.	.	44	22
Cc1cccc(C(O)c2ncc(-c3cccc(C(F)(F)F)c3)[nH]2)c1C (stereo not given)	.	.	22	.	15	.	.	.	.
Cc1cccc(C)c1NC(=O)CN(C)C(=O)c1ccccc1OCc1ccc(F)cc1	.	.	.	.	.	/	/	/	/
CCCCNS(=O)(=O)c1ccc2nc(SCC(=O)Nc3ccccc3)[nH]c2c1	.	.	22.8	.	9.1	.	.	.	.
O=c1cc(NS(=O)(=O)c2ccccc2)nc(SCc2ccc(Cl)cc2)[nH]1	.	.	20.0	.	10.5	.	.	24.8	13.7
Cc1ccc(NS(=O)(=O)c2cc(C(=O)NCCSC3CCCCC3)ccc2C)cc1	.	.	21	.	.	.	.	/	/
Cc1cc(F)ccc1C(O)c1ncc(-c2ccc(Oc3ccccc3)cc2)[nH]1 (stereo not given)	.	.	29.5	.	11.8	.	.	19.9	14.2
CCCCCCCCN1C(=O)[C@H](CC(=O)NCc2ccc(OC)c(OC)c2)C[C@@]2(C(=O)OCC)CCCC=C12	.	.	31	.	13	.	.	41	22
COc1ccc(NC(=O)C2(C)Cc3c(-c4cccc(C(F)(F)F)c4)ccnc3O2)cn1 (stereo not given)	.	.	26	.	12	.	.	.	12
CCC1(c2ccccc2)NC(=O)N(CC(=O)Nc2ccc(S(=O)(=O)N3CC(C)CC(C)C3)cc2)C1=O (stereo not given)	.	.	21	.	10	.	.	48	24
C[C@@H]1CN([C@@H](C)CO)C(=O)c2cc(NC(=O)Nc3ccc(F)cc3)ccc2O[C@@H]1CN(C)Cc1ccc(Oc2ccccc2)cc1	.	.	24	.	11	.	.	48	23
COC(=O)C1=CN(c2ccc(N3CCOCC3)cc2)C(N)=C(C#N)C1c1cccc(F)c1 (stereo not given)	.	.	.	.	.	/	/	/	/
O=S(=O)(N/N=C/c1cn(Cc2ccccc2)c2ccccc12)c1ccccc1	.	.	24.2	.	9.6	.	.	35.5	18.7
CNC(=O)c1cc(Oc2ccc(NC(=O)Nc3ccc(Cl)c(C(F)(F)F)c3)cc2)ccn1	.	.	24.8	.	15.7	.	.	35.4	20.4
CN(C)c1nc(Nc2ccccc2)nc(Oc2ccc(=O)[nH]n2)n1	.	.	.	.	.	/	/	/	/
CCCCCCCCN1C(=O)[C@@H](CC(=O)N2CCC(c3ccccc3)CC2)C[C@@]2(C(=O)OC)C1=C[C@H](C(C)C)O[C@@H]2C1CC1	.	.	.	.	.	/	/	/	/
Cc1cccc(OCCNC(=O)c2cccc(Oc3ccc(C(F)(F)F)cc3[N+](=O)[O-])c2)c1	.	.	32	.	14	.	.	34	18
O=C(CCC(=O)c1cccs1)OCc1nc2ccccc2s1	.	.	.	.	.	/	/	/	/
CC1(C(=O)Nc2cccc(C(F)(F)F)c2)Cc2c(-c3cccc(C(F)(F)F)c3)ccnc2O1 (stereo not given)	.	.	.	.	.	/	/	/	/
Cc1cc(/C=C2\SC(=S)N(C)C2=O)c(C)n1-c1cccc(O)c1	.	.	.	.	.	/	/	/	/
O=C1CSC(c2ccccc2)N1c1cccnc1 (stereo not given)	.	.	.	.	.	/	/	/	/
CC(=O)C[C@H]1SC[C@@H](C(C)C)N1S(=O)(=O)c1ccc(C)cc1	.	.	.	.	.	/	/	/	/
Cc1cc(NC(=O)CS(=O)(=O)c2cn(Cc3cccc(Cl)c3)c3ccccc23)no1	.	.	20.1	.	10.7	.	.	.	.
SMILES	proKLK7 act	PLC-gamma1 inh	ADAM10 inh	PLC-beta3 inh	ADAM17 inh	ADAM10 confirm	ADAM17 ctr	ADAM10 ctr	ADAM17 confirm
C[C@H]1[C@@H](OC(=O)Nc2ccc(C(F)(F)F)cc2)CC[C@@]23CCCN2C(=O)CCC[C@@H]13	/	.	.	.	.	/	/	/	/
COc1cccc(CNc2ccc(Br)cn2)c1O	.	.	24.6	.	.	.	.	/	/
O=C(NC(Cc1c[nH]c2ccccc12)C(=O)Nc1ccc(OC(F)(F)F)cc1)c1cccs1 (stereo not given)	.	.	25.4	.	11.6	.	.	58.7	29.5
COc1ccc(/C=C/C(=O)O)cc1S(=O)(=O)N1CCc2ccccc2C1	.	.	.	.	.	/	/	/	/
CCOC(=O)N1CC=C2C(C#N)=C(N)C(C#N)(C#N)[C@H](c3cccs3)C2C1 (stereo not given in full)	.	.	.	.	.	/	/	/	/
COc1ccc(NC(=O)C2c3ccccc3OCC(=O)N2C2CC2)cc1 (stereo not given)	.	.	.	.	.	/	/	/	/
CNC(=O)[C@@H](NC(=O)[C@H](CC(C)C)[C@H](O)C(=O)NO)C(C)(C)C	.	.	95	.	99	100	102	106	102
COc1cc(C(O)c2nc(/C=C/c3ccccc3)cs2)ccc1F (stereo not given)	.	.	41.6	.	16.7	.	.	22.1	10.5
NC(=O)Cn1cc(/C=N\NS(=O)(=O)c2ccc(Cl)cc2)c2ccccc21	.	.	.	.	.	/	/	/	/
CCOc1ccc(CCN2C(=S)N([C@@H](Cc3ccc(O)cc3)CN3CCC[C@@H]3CN3C(=S)NC[C@@H]3CC(C)C)C[C@@H]2Cc2ccc(O)cc2)cc1	.	.	23	.	9.8	.	.	47	24
C[C@H](NC(=O)c1nc[nH]c1C(=O)N[C@@H](Cc1ccccc1)C(=O)OC(C)(C)C)C(=O)OC(C)(C)C	.	.	22	.	10.0	.	.	50	24
COc1ccc(S(=O)(=O)N(C)C[C@@H]2Oc3c(NC(=O)Nc4ccccc4)cccc3C(=O)N([C@@H](C)CO)C[C@H]2C)cc1	/	.	.	.	.	/	/	/	/
CC(C)(C)OC(=O)CNC(=O)c1[nH]cnc1C(=O)NC(c1ccccc1)c1ccccc1	.	.	26.8	.	15.8	.	.	23.6	14.0
